{"source": "PubChem BioAssay"}
{"target": "Dickkopf-related protein 1 (Homo sapiens) (UniProt O94907)", "sequence (O94907 whole entry, looked up)": "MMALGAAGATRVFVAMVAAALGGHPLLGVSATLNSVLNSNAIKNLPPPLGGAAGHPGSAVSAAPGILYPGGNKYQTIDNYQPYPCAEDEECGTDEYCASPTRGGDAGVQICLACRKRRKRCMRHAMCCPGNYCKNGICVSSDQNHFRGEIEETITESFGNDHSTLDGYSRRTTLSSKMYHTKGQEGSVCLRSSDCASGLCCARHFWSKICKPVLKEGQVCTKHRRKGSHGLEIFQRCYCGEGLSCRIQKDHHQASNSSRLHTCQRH", "experiment": "DKK1 binders on small-molecule microarrays, primary screen, biochemical, small-molecule microarray, 635 nm fluorescence scan (AID 1106);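 note: score merges emission near 667 nm with signal to noise over three replicate slides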", "conditions": "DKK1 binding, higher = more signal"}
{"smiles": "O=C1C[C@@H](O)[C@@H](O)[C@@H]2[C@@H]3C(=O)N(c4ccc(F)cc4F)C(=O)[C@@H]3CC[C@H]12", "composite z-score": 0.597}
{"smiles": "Cc1cc(C)c(-c2cc([C@H](C)ON=C[C@@H](C)[C@H](OCc3ccccc3)C(C)C)on2)c(C)c1", "composite z-score": -0.034}
{"smiles": "CCN1C(=O)[C@H]2[C@H]3[C@H](O)[C@H](O)CC(=NOCC=C(C)CCC=C(C)C)[C@@H]3CC[C@H]2C1=O", "composite z-score": 1.16}
{"smiles": "CC(CCC(=O)OC[C@H]1O[C@H](C#Cc2ccccc2)C=C[C@@H]1Oc1ccc(C)cc1)=NOC[C@@H](C)[C@H](OCc1ccccc1)C(C)C", "composite z-score": -0.613}
{"smiles": "CCOC(=O)CCN1C(=O)[C@H]2[C@H]3[C@H](O)[C@H](O)CC(=NO[C@@H]4O[C@H](CO)[C@@H](O)[C@H](O)[C@H]4O)[C@H]3CC[C@H]2C1=O", "composite z-score": 0.315}
{"smiles": "CC1(C)O[C@H]2OC([C@H](O)CON3C(=O)c4ccccc4C3=O)[C@H](O)[C@H]2O1", "note": "(stereo partly specified)", "composite z-score": 0.46}
{"smiles": "CC(CCN1CCc2nc(-c3ccccc3)c(-c3ccccc3)cc2C1)=NO[C@H](C)c1cn([C@H](CO)Cc2ccccc2)nn1", "composite z-score": -0.193}
{"smiles": "CON=C(C)CCN1CCCc2nc(C)c(C)cc21", "composite z-score": 0.847}
{"smiles": "CC(=O)OC[C@H]1O[C@@H](ON=C(C)CCC(=O)OC[C@H]2O[C@H](C#Cc3ccccc3)C=C[C@@H]2Oc2ccc(C)cc2)[C@H](OC(C)=O)[C@@H](OC(C)=O)[C@@H]1OC(C)=O", "composite z-score": 0.911}
{"smiles": "CCN1C(=O)[C@H]2[C@H]3[C@H](O)[C@H](O)CC(=NO[C@H](C)c4cn([C@H](CO)Cc5ccccc5)nn4)[C@@H]3CC[C@H]2C1=O", "composite z-score": 0.553}
{"smiles": "CC(=O)OC[C@H]1O[C@@H](ON=C(C)C)[C@H](OC(C)=O)[C@@H](OC(C)=O)[C@@H]1OC(C)=O", "composite z-score": -1.38}
{"smiles": "CC(C)CON=C1C[C@@H](O)[C@@H](O)[C@@H]2[C@@H]3C(=O)N(c4ccc(F)cc4F)C(=O)[C@@H]3CC[C@@H]12", "composite z-score": 0.289}
{"smiles": "C=C(C)C(=O)OC[C@H]1CN2[C@@H](CC[C@@H](C)[C@@H]2c2ccc(Br)cc2)C(=O)O1", "composite z-score": 0.302}
{"smiles": "CC(CCN1CCCc2nc(C)c(C)cc21)=NOC[C@@H](O)COCc1ccco1", "composite z-score": 2.25}
{"smiles": "O=C1C=C[C@@H](O)[C@@H]2[C@@H]3C(=O)N(Cc4ccc5c(c4)OCO5)C(=O)[C@@H]3CC[C@@H]12", "composite z-score": 0.615}
{"smiles": "CC(C)(C)N1C(=O)[C@H]2[C@H]3[C@H](O)[C@H](O)CC(=NOC[C@@H](O)COCc4ccco4)[C@@H]3CC[C@H]2C1=O", "composite z-score": -0.272}
{"smiles": "C=CC[C@@H]1C=CC(ON=C(C)C)[C@@H](CO)O1", "note": "(stereo partly specified)", "composite z-score": -0.307}
{"smiles": "CCC1=NOC(CCC2CC(OC(=O)NCc3cccc4c3OCO4)CC3(CCCC(COC(=O)NCCc4ccc(Cl)cc4)O3)O2)C1", "note": "(stereo unspecified)", "composite z-score": 0.119}
{"smiles": "C#CCCCON=C1C[C@@H](O)[C@@H](O)[C@@H]2[C@@H]3C(=O)N(C4CCCCC4)C(=O)[C@@H]3CC[C@@H]12", "composite z-score": 0.692}
{"smiles": "CC(=O)OC[C@H]1O[C@H](CC=NOC[C@@H](O)COCc2ccco2)C=C[C@@H]1OC(C)=O", "composite z-score": 1.74}
{"smiles": "CC(C)=NOC(C)CN1CCCc2nc(C)c(C)cc21", "note": "(stereo unspecified)", "composite z-score": 0.63}
{"smiles": "CCOC(=O)[C@H](Cc1ccccc1)NC(=O)CCC1CC(OC(=O)NCc2cccc3ccccc23)CC2(CCCC(COC(=O)NCC3CCCCC3)O2)O1", "note": "(stereo partly specified)", "composite z-score": 0.795}
{"smiles": "O=C1C[C@H](c2ccccc2)[C@H](c2ccc(Br)cc2)O1", "composite z-score": 0.278}
{"smiles": "COC(=O)[C@H](C)NC(=O)CCC1CC(OC(=O)NCCc2ccc(F)cc2)CC2(CCCC(COC(=O)NCC3CCCCC3)O2)O1", "note": "(stereo partly specified)", "composite z-score": 0.678}
{"smiles": "CN1CCc2nc(-c3ccccc3)c(-c3ccccc3)cc2C1", "composite z-score": 0.503}
{"smiles": "CC#CCOCCC=C1c2ccccc2[C@@H](OC)[C@@H]1C", "composite z-score": 0.487}
{"smiles": "C#CCCCON=C1C[C@@H](O)[C@@H](O)[C@@H]2[C@@H]3C(=O)N(C[C@@H]4CCCO4)C(=O)[C@@H]3CC[C@H]12", "composite z-score": 0.481}
{"smiles": "O=C1[C@H]2[C@H]3[C@H](O)[C@H](O)CC(=NO[C@@H]4O[C@H](CO)[C@@H](O)[C@H](O)[C@H]4O)[C@H]3CC[C@H]2C(=O)N1c1ccc(F)cc1F", "composite z-score": -0.494}
{"smiles": "CCCNC(=O)OC[C@H]1O[C@H](CCON=C2C[C@@H](O)[C@@H](O)[C@@H]3[C@@H]4C(=O)N(CC)C(=O)[C@@H]4CC[C@@H]23)C=C[C@@H]1Oc1ccc(OC)cc1", "composite z-score": 1.35}
{"smiles": "CC(C)=CCCC(C)=CCON=C1C[C@@H](O)[C@@H](O)[C@@H]2[C@@H]3C(=O)N(c4cccc(Oc5ccccc5)c4)C(=O)[C@@H]3CC[C@H]12", "composite z-score": 0.419}
{"smiles": "COc1ccc(OC[C@@H](CO)OC)cc1", "composite z-score": 0.321}
{"smiles": "COc1ccc(OC[C@H]2CN3[C@@H](CC[C@@H](C)[C@@H]3c3ccc(Br)cc3)C(=O)O2)cc1", "composite z-score": 0.344}
{"smiles": "Cc1ccc(S(=O)(=O)N[C@@H]2COC(=O)CC=C[C@@H](C)[C@H](NS(=O)(=O)c3ccc(C)cc3)COC(=O)[C@H](C)NC(=O)CC=C[C@H]2C)cc1", "composite z-score": 0.123}
{"smiles": "CC(C)CON=C1C[C@@H](O)[C@@H](O)[C@@H]2[C@@H]3C(=O)N(C(C)(C)C)C(=O)[C@@H]3CC[C@@H]12", "composite z-score": 1.95}
{"smiles": "CCOC(=O)CCN1C(=O)[C@H]2[C@H]3[C@H](O)[C@H](O)CC(=O)[C@@H]3CC[C@H]2C1=O", "composite z-score": 0.935}
{"smiles": "CCOC(=O)[C@H](CC(C)C)NC(=O)CCC1CC(OC(=O)NCc2ccc3c(c2)OCO3)CC2(CCCC(COC(=O)NCCC(C)C)O2)O1", "note": "(stereo partly specified)", "composite z-score": 0.0586}
